29 molecules from PubChem BioAssay can be followed below.

The structures appear in SMILES notation. Active and inactive are the calls of the source.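 Rule for the calls, unless noted: active = compounds killing one labelled cell type while sparing the other, by normalised counts and ratio limits, not self-fluorescent; inactive = the rest.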

Test [1] has as its system Neuropilin-2 / VEGF-C interaction (human). The test is described as follows: small molecules blocking Neuropilin-2/VEGF-C interaction – biochemical, microplate binding format, z-score (AID 743281; call rule not given here). As to conditions: microplate NRP2/VEGF-C binding assay; stronger effect = lower value.
A short description of test [2]: modulation of C. elegans fzo-1 (AID 1259413; call rule not given here;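 note: fzo-1 mutant C. elegans worms in liquid wells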). As to conditions: C. elegans fzo-1 modulator screen, mean read-out; stronger effect = higher value.
Test [3] can be described thus: EMT-state selective cytotoxicity in co-culture – imaging, PC-3E GFP, TEM4-18 mCherry, primary screen (AID 1345086).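 For all read-outs here: cells exposed to compound for 72 h before imaging.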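 For red/green cell ratio (normalised): normalised mesenchymal count divided by normalised epithelial count so high means epithelial killing.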 As to conditions: PC-3E GFP / TEM4-18 mCherry co-culture, imaging cell counts, at 1 µM; for red/green cell ratio (normalised): actives lie on both sides, counts scaled to control wells, 1 = unselective.
Setting [4] is: measured here: epithelial PC-3E GFP cell survival.
Setting [5] is: measured here: mesenchymal TEM4-18 mCherry cell survival.

For the molecule `C=C1/C(=C\C=C2/CCCC3(C)[C@@H]([C@H](C)/C=C/[C@@H](O)C4CC4)CC[C@@H]23)C[C@@H](O)C[C@@H]1O` (some centres not stated), the molecule was classed as inactive in test [1]. Also, the mean signal in test [2] was 277 (inactive).
Consider `C[C@@H]1C[C@H]2[C@@H]3CCC4=CC(=O)C=CC4(C)[C@@]3(F)[C@@H](O)CC2(C)[C@H]1C(=O)CO` (some centres not stated), for which the molecule was classed as inactive in test [1]. Besides, the mean signal in test [2] is 245 (inactive).
Take `CCOC(=O)O[C@]1(C(=O)OCCl)CC[C@H]2[C@@H]3CCC4=CC(=O)C=CC4(C)[C@H]3[C@@H](O)CC21C` (some centres not stated): the result in test [1] was inactive. The mean signal in test [2] was 256 (inactive).
On the same counts, the results for `CC(C)(C)NC(=O)[C@H]1CC[C@H]2[C@@H]3CC[C@H]4NC(=O)C=CC4(C)[C@H]3CCC12C` (some centres not stated) are “inactive” and 247 (inactive).
As for `CO[C@H]1C=CO[C@@]2(C)Oc3c(C)c(O)c4c(O)c(c(/C=N/N5CCN(C6CCCC6)CC5)c(O)c4c3C2=O)NC(=O)/C(C)=C\C=C[C@H](C)[C@H](O)[C@@H](C)[C@@H](O)[C@@H](C)[C@H](OC(C)=O)[C@@H]1C`, the outcome in test [1] was inactive. In addition, the mean signal in test [2] was 288 (inactive).
Turning to `CC(=O)O[C@H]1CC2CCC3C(CC[C@@]4(C)C3C[C@H]([N+]3(C)CCCCC3)[C@@H]4OC(C)=O)[C@@]2(C)C[C@@H]1[N+]1(C)CCCCC1` (some centres not stated), the red/green cell ratio (normalised) in test [3] is 0.99 (inactive). For the same molecule, the normalised cell number in test [3] (setting [4]) came to 0.95; in test [3] (setting [5]), 0.94.
On the same counts, the results for `C=C1C(=O)OC(C(=O)O)C1(O)CCCCCCCCC` (configuration not stated) are 0.96 (inactive), 1.02 and 0.98.
`CC(CCC(=O)O)[C@H]1CCC2C3CC[C@@H]4C[C@H](O)CC[C@]4(C)C3C[C@H](O)[C@@]21C` (some centres not stated): in test [3], the red/green cell ratio (normalised) is 1.05 (inactive). For the same molecule, the normalised cell number in test [3] (setting [4]) came out at 0.86; in test [3] (setting [5]) it was 0.91.
Take `C=C(C)C#CC1=C[C@@H](O)[C@@H]2O[C@]2([C@H](O)C=C(C)C)[C@@H]1O`: in test [3], the red/green cell ratio (normalised) is 0.95 (inactive). In addition, the figures for the normalised cell number in test [3] (setting [4]) and in test [3] (setting [5]) were 0.96 and 0.91, respectively.
Consider `Cc1ccc(S[C@H]2OC(COS(=O)(=O)c3ccc(C)cc3)C(O)[C@@H]3OC(=O)N[C@H]23)cc1` (some centres not stated), for which the red/green cell ratio (normalised) in test [3] is 0.86 (inactive). Also, the normalised cell number in test [3] (setting [4]) came out at 1.19; in test [3] (setting [5]), 1.02.
Take `C=C1OC(=O)C23C1OC(CC(O)C2O)C3C` (configuration not stated): in test [3], the red/green cell ratio (normalised) was 0.9 (inactive). For the same molecule, the results for the normalised cell number in test [3] (setting [4]) and in test [3] (setting [5]) were 1.26 and 1.14, respectively.
As to `CN(C(=O)c1ccccc1)C1C(O[C@@H]2OC(COS(=O)(=O)O)C(NC(=O)c3ccccc3)[C@H](OS(=O)(=O)O)[C@H]2OS(=O)(=O)O)OC2C[C@@H](NC(=O)c3ccccc3)[C@@H](OC3C(NC(=O)c4ccccc4)C[C@@H](NC(=O)c4ccccc4)[C@H](OS(=O)(=O)O)[C@H]3OS(=O)(=O)O)OC2C1OS(=O)(=O)O` (some centres not stated), in test [3], the red/green cell ratio (normalised) was 1 (inactive). The normalised cell number in test [3] (setting [4]) and in test [3] (setting [5]) was 1.06 each time.
`COC(=O)C[C@H]1C2(C)CC34OC5(C)O[C@]6(C7/C(=C(/OC)C(C)C)C(=O)O[C@@H](c8ccoc8)[C@]7(C)C(OC(=O)C(C)C)[C@@H](OC)[C@]6(O5)C13C)[C@H](OC)[C@@]4(OC)C2OC(C)=O` (some centres not stated): in test [3], the red/green cell ratio (normalised) is 0.95 (inactive). Further, the normalised cell number in test [3] (setting [4]) came to 1.04; in test [3] (setting [5]), 1.
Take `Cc1c(F)c(F)cc(C(=O)NC(=O)NC2CC2)c1F`: in test [3], the red/green cell ratio (normalised) was 1 (inactive). The normalised cell number in test [3] (setting [4]) and in test [3] (setting [5]) was 1.02 each time.
For the molecule `C=CC(C)(C)c1cc(O)ccc1OC1OC(CO)C(O)C(O)C1O` (configuration not stated), the red/green cell ratio (normalised) in test [3] was 1.01 (inactive). Besides, the normalised cell number in test [3] (setting [4]) was determined as 0.93; in test [3] (setting [5]), 0.94.
`C[C@@H]1C[C@H](O)[C@@H](O)CO1`: the red/green cell ratio (normalised) in test [3] is 0.94 (inactive). In addition, the normalised cell number is 1.12 in test [3] (setting [4]) and 1.05 in test [3] (setting [5]).
On the same counts, the results for `C/C=C\C(=O)O[C@@H]1[C@H](O)[C@@H](O)CO[C@@H]1C` are 1.01 (inactive), 0.99 and 0.99.
In the case of `COc1cc(-c2coc3cc(O)c(OC)c(O)c3c2=O)cc(O)c1OC`, the red/green cell ratio (normalised) in test [3] is 0.95 (inactive). Also, the values for the normalised cell number in test [3] (setting [4]) and in test [3] (setting [5]) were 1.03 and 0.98, respectively.
As to `COc1cc2c(c3oc4ccccc4c(=O)c13)[C@@H]1C=CO[C@@H]1O2`, in test [3], the red/green cell ratio (normalised) is 0.91 (inactive). Besides, the normalised cell number in test [3] (setting [4]) came out at 0.44; in test [3] (setting [5]), 0.4.
For the molecule `CC(CC(=O)N1C(=O)OC[C@H]1c1ccccc1)N1CCSC1=S` (some centres not stated), the red/green cell ratio (normalised) in test [3] is 0.94 (inactive). The normalised cell number in test [3] (setting [4]) amounted to 1.15; in test [3] (setting [5]) it was 1.08.
In the case of `O=C(C/C=C/c1ccc(O)c(O)c1)O[C@H](Cc1ccc(O)c(O)c1)C(=O)O`, the red/green cell ratio (normalised) in test [3] was 1.06 (inactive). The results for the normalised cell number in test [3] (setting [4]) and in test [3] (setting [5]) were 1 and 1.06, respectively.
Taken in the same sequence, the figures for `COC(=O)C1O[C@H](OCc2ccc(OC)cc2)[C@@H](OC(=O)c2ccccc2)[C@@H](OC(=O)c2ccccc2)C1O` (some centres not stated) were 0.84 (inactive), 1.32 and 1.11.
As to `CCC[C@H]1Cc2cc3c(-c4c(O)cc(O)c5c(O)c6c(cc45)C[C@H](CCC)OC6=O)c(O)cc(O)c3c(O)c2C(=O)O1`, in test [3], the red/green cell ratio (normalised) is 0.9 (inactive). Besides, the normalised cell number was 0.85 in test [3] (setting [4]) and 0.77 in test [3] (setting [5]).
Taken in the same sequence, the figures for `C[C@@H](Oc1ccc(Oc2ccc3ncc(Cl)nc3c2)cc1)C(=O)O` were 0.86 (inactive), 1.19 and 1.03.
For `CO[C@H]1OC(COCc2ccccc2)C(O)[C@@H]2OC(=O)N[C@H]12` (some centres not stated), in test [3], the red/green cell ratio (normalised) was 1.08 (inactive). The normalised cell number in test [3] (setting [4]) was 0.88; in test [3] (setting [5]) it was 0.95.
`O=C(O)CS`: in test [3], the red/green cell ratio (normalised) was 1.05 (inactive). Further, the normalised cell number in test [3] (setting [4]) stood at 1.25; in test [3] (setting [5]), 1.3.
For the molecule `CC1(C)C[C@]2(C)CC(=O)O[C@H]3OC(=O)[C@@H]4CC[C@@H]1[C@]342`, the red/green cell ratio (normalised) in test [3] is 0.92 (inactive). Moreover, the figures for the normalised cell number in test [3] (setting [4]) and in test [3] (setting [5]) were 1.05 and 0.96, respectively.
Regarding `COC1O[C@@H]2O[C@]3(C)CC[C@H]4[C@H](C)CC[C@@H]([C@H]1C)[C@@]24OO3` (some centres not stated), the red/green cell ratio (normalised) in test [3] is 0.81 (inactive). For the same molecule, the normalised cell number was 0.82 in test [3] (setting [4]) and 0.67 in test [3] (setting [5]).
Taken in the same sequence, the figures for `Oc1ccc(Oc2cnc3ccc(Cl)cc3n2)cc1` were 0.74 (inactive), 1.41 and 1.05.
